Experimental findings from PubChem BioAssay (NCI) are described below.

Compounds without any hit were thinned out: in the full panel of roughly 83,000, 20% have a hit.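 Values shown are percent growth following 48 h exposure of cells in 96-well plates to a single concentration of compound; below 10 was considered active.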 Active and inactive are the calls of the source.

This experiment deals with M14 melanoma. The experiment is described as follows: NCI-60 one-dose screen, 48 h (100 = growth as untreated, 0 = no growth, -100 = all killed). The note with it: 10 µM unless noted.
For `CN1CCN(Cc2ccc(NC(=O)c3[nH]ncc3Nc3ncnc4c3CCC4)cc2)CC1`, the growth was 21.7% (inactive). With `O=C1C(=O)N(CCCCn2cc(CO)nn2)c2ccccc21`, the growth was 94.5% (inactive). With `Cc1cc(Nc2nc(N3CCN(C)CC3)nc3ccccc23)n[nH]1`, the growth is 50.8% (inactive). The value for `CC(=O)C1=C(O)C=C2Oc3c(C(=O)/C=C/c4cc(Cl)cc(Cl)c4)c(O)c(C)c(O)c3[C@]2(C)C1=O` was -32.8% (active); that for `O=C(Nc1ccc(CN2CCOCC2)cc1)c1[nH]ncc1Nc1ncnc2sccc12` was 14.4% (inactive); that for `COc1cc(-c2c3sc(=O)[nH]c3nc3c2c(=O)[nH]n3C(C)C)cc2c1OCO2` was 114% (inactive). For the compound `O=C1/C(=C/c2ccc(Cl)c(Cl)c2)CN(C(=O)CCN2CCC(=NO)CC2)C/C1=C\c1ccc(Cl)c(Cl)c1`, the growth was -49.7% (active).

Consider `CCN(CC)CCCC(C)Nc1ccnc2c(OC)cccc12` (stereo not given), for which the growth was 108% (inactive). The value for `COc1ccc(-c2cn3c(-c4ccc(OC)cc4)cnc3c(Oc3ccc4c(C)cc(=O)oc4c3)n2)cc1` was 38.6% (inactive). `CN1CCN(Cc2ccc(NC(=O)c3[nH]ncc3Nc3ncnc4sccc34)cc2)CC1`: the growth was 22.6% (inactive). On to `O=C([C@@H](COCc1ccccc1)N1C(=O)[C@@H](N2C(=O)OC[C@@H]2c2ccccc2)[C@H]1/C=C/c1ccccc1)N1CCC(CCN2CCCCC2)CC1`, for which the growth is 97.8% (inactive). The value for `OCCNCCNc1c2ccccc2nc2ccccc12` was 90.9% (inactive); that for `CC[C@H](Nc1ncnc(N)c1C(N)=O)c1nc2cccc(NCc3ccc(C(=O)NO)cc3)c2c(=O)n1-c1ccccc1` was 95.9% (inactive); that for `CCCCCCCCCc1cc(CN2CCCCC2)c(O)c(CN2CCCCC2)c1` was 68.3% (inactive). As for `CN1CCN(Cc2ccc(NC(=O)c3cncc(C#Cc4cnc(N)c5cccnc45)c3)cc2C(F)(F)F)CC1`, the growth is -18.8% (active).

For the compound `C=C1CC2(OC1=O)C(=O)N(CCCCCCCCCCCCN1C(=O)C3(CC(=C)C(=O)O3)c3ccccc31)c1ccccc12` (stereo not given), the growth was 79.4% (inactive).

For `Cn1c2ccccc2c2c3c(c4c5ccccc5[nH]c4c21)C(=O)N(N)C3=O`, the growth is 37.2% (inactive). The value for `Cn1c2ccccc2c2c3c(c4c5ccccc5n(CCCCCC#N)c4c21)C(=O)N(O)C3=O` was 1.43% (active). The value for `COC(/C=C/c1ccc([N+](=O)[O-])cc1)OC` was 77.2% (inactive). Consider `O=C(CNC1C2CC3CC(C2)CC1C3)Sc1nnc2sc3ccccc3n12` (stereo not given), for which the growth was 104% (inactive). The value for `C=CC[N+]1(CC)CCN=C1CCCCCCCCCCCCCCCCC` (stereo not given) was -99.8% (active); that for `CN1CCN(Cc2ccc(NC(=O)c3[nH]ncc3Nc3ccnc4ccsc34)cc2)CC1` was 48.9% (inactive). Consider `CN1/C(=C\C=C\C2=[N+](C)c3ccccc3C2(C)C)C(C)(C)c2ccccc21`, for which the growth was -42.6% (active). Under `CS(=O)(=O)c1ccc(-c2cnc3ccc(-c4cccc(S(C)(=O)=O)c4)nn23)cc1` stands 42.8% (inactive); under `COc1ccc(C/C(C)=C(\c2ccc(OCCN3CCCCCC3)cc2)c2ccc(OC(=O)C3CCCCC3)cc2)cc1`, 73.1% (inactive).
